# According to PubChem BioAssay (EPA / NIEHS):
# Results filed as inconclusive are left out. Active and inactive are the calls of the source. How the source made its calls, unless noted: active means hit-call score of the fitted dose curve at least 0.9, where 1 is the maximum; inconclusive means response in the unintended direction; inactive means score below 0.9.
# Biological target: X-box-binding protein 1 (Homo sapiens) (UniProt P17861)
# Experiment: ATG_Xbp1_CIS: Attagene CIS-FACTORIAL HepG2 Assay for human X-box Binding Protein 1 (XBP1) (AID 2282972; active means hit-call score of the fitted dose curve at least 0.9, where 1 is the maximum; inactive means score below 0.9)
# Conditions: HepG2 XBP1 cis-element reporter, Attagene multiplex; actives raise or lower the signal
# Outline: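 HepG2 cells transiently transfected with cis-regulated multiple reporter transcription units; endogenous transcription factor activity measured 24 hours after chemical dosing. Reporter mRNA quantified by RT-PCR, 6-FAM primer extension, HpaI digestion and capillary electrophoresis; bidirectional fitting versus DMSO.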
# Chain of X-box-binding protein 1 (Homo sapiens) (P17861 whole entry, looked up): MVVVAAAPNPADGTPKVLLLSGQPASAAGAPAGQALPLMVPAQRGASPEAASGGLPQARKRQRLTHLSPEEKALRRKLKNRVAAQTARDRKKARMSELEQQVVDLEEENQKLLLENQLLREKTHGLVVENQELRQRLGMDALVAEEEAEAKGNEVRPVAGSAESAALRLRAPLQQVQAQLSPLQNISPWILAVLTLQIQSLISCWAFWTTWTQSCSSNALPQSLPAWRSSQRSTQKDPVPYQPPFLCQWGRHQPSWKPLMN
Structure (SMILES),outcome,AC50
COC(=O)Nc1nc2ccccc2[nH]1,inactive,–
CC(C)(O)c1cnn2c(-c3ccc(F)c(-c4c(F)cccc4C#N)c3)cnc2n1,inactive,–
Cc1cccc(N)c1N,–,150 µM (active)
O=C(Oc1ccc(Br)cc1)N1CCN2CCC1CC2,inactive,–
CCCCC(CC)COC(=O)c1ccc(C(=O)OCC(CC)CCCC)c(C(=O)OCC(CC)CCCC)c1 (stereo unspecified),inactive,–
CC(C)(C)C(O)(CCc1ccc(Cl)cc1)Cn1cncn1 (stereo unspecified),inactive,–
[Cl-].[Cl-].[Hg+2],inactive,–
CCC[CH2][Sn]([Cl])([CH2]CCC)[CH2]CCC,–,0.639 µM (active)
CN(C)c1ccc(C(=O)c2ccc(N(C)C)cc2)cc1,inactive,–
O=C1CCCO1,inactive,–
CCC12COCN1COC2,inactive,–
CNC(=O)Oc1cccc2c1OC(C)(C)C2,inactive,–
OCCOCCO,inactive,–
CCOc1cccc(C2(N3CCN(c4ccccc4)CC3)CCC(C)CC2)c1 (stereo unspecified),inactive,–
CC(C)N(Cc1ccccc1)C(=O)C(C)(C)C,inactive,–
Nc1ccc(Cc2ccc(N)cc2)cc1,inactive,–
CN(C)C(=O)Nc1ccc(Cl)cc1,inactive,–
CCOC(=O)[C@]1(c2ccccc2)Oc2ccccc2[C@@H]1N,–,41.9 µM (active)
CCCSC(=O)N(CCC)CCC,inactive,–
OCCCl,inactive,–
O=[N+]([O-])C(Br)(CO)CO,–,145 µM (active)
O=Cc1ccco1,inactive,–
Clc1ccc(C(c2ccc(Cl)cc2)C(Cl)Cl)cc1,–,56.2 µM (active)
c1ccc2c(c1)-c1cccc3cccc-2c13,inactive,–
CCCCCOC(=O)c1ccccc1C(=O)OCCCCC,inactive,–
CCCCCCCCn1sccc1=O,–,16.5 µM (active)
Nc1ccc(Cl)cc1N,–,21 µM (active)
c1ccc2c(c1)oc1ccccc12,inactive,–

# Test system: not listed separately
# Experiment: ATG_M_19_TRANS: Attagene TRANS-FACTORIAL HepG2 Assay for M19 Transcription Factor (Internal Marker) (AID 2282974)
# Conditions: HepG2 Attagene TRANS-FACTORIAL M19 internal marker reporter
# Outline: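 After transfection of HepG2 with GAL4-UAS-driven reporter constructs, cells are dosed for 24 h. Total RNA is reverse-transcribed, reporter sequences PCR-amplified and labelled, then HpaI-digested and sized by capillary electrophoresis.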
row,Structure (SMILES),outcome
1,COC(=O)Nc1nc2ccccc2[nH]1,inactive
2,CC(C)(O)c1cnn2c(-c3ccc(F)c(-c4c(F)cccc4C#N)c3)cnc2n1,inactive
3,O=C(Oc1ccc(Br)cc1)N1CCN2CCC1CC2,inactive
4,CCCCC(CC)COC(=O)c1ccc(C(=O)OCC(CC)CCCC)c(C(=O)OCC(CC)CCCC)c1 (stereo unspecified),inactive
5,CC(C)(C)C(O)(CCc1ccc(Cl)cc1)Cn1cncn1 (stereo unspecified),inactive
6,[Cl-].[Cl-].[Hg+2],inactive
7,CCC[CH2][Sn]([Cl])([CH2]CCC)[CH2]CCC,inactive
8,CN(C)c1ccc(C(=O)c2ccc(N(C)C)cc2)cc1,inactive
9,CCC12COCN1COC2,inactive
10,CNC(=O)Oc1cccc2c1OC(C)(C)C2,inactive
11,OCCOCCO,inactive
12,CC(C)N(Cc1ccccc1)C(=O)C(C)(C)C,inactive
13,Nc1ccc(Cc2ccc(N)cc2)cc1,inactive
14,CCOC(=O)[C@]1(c2ccccc2)Oc2ccccc2[C@@H]1N,inactive
15,O=Cc1ccco1,inactive
16,Clc1ccc(C(c2ccc(Cl)cc2)C(Cl)Cl)cc1,inactive
17,CCCCCCCCn1sccc1=O,inactive

# Test system: not listed separately
# Experiment: ATG_GAL4_TRANS: Attagene TRANS-FACTORIAL HepG2 Assay for GAL4 (Internal Marker) (AID 2282976)
# Conditions: HepG2 Attagene TRANS GAL4 internal marker reporter
# Outline: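 In transfected human HepG2 liver cells dosed 24 h, GAL4 reporter mRNA serves as a baseline marker. Detection by RT-PCR with fluorescent capillary electrophoresis, activity fitted upward relative to DMSO.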
row,Structure (SMILES),outcome
1,O=C(Oc1ccc(Br)cc1)N1CCN2CCC1CC2,inactive
2,CCCCC(CC)COC(=O)c1ccc(C(=O)OCC(CC)CCCC)c(C(=O)OCC(CC)CCCC)c1 (stereo unspecified),inactive
3,CC(C)(C)C(O)(CCc1ccc(Cl)cc1)Cn1cncn1 (stereo unspecified),inactive
4,O=C1CCCO1,inactive
5,CCC12COCN1COC2,inactive
6,CCOc1cccc(C2(N3CCN(c4ccccc4)CC3)CCC(C)CC2)c1 (stereo unspecified),inactive
7,CC(C)N(Cc1ccccc1)C(=O)C(C)(C)C,inactive
8,CN(C)C(=O)Nc1ccc(Cl)cc1,inactive
9,CCCSC(=O)N(CCC)CCC,inactive
10,OCCCl,inactive
11,Clc1ccc(C(c2ccc(Cl)cc2)C(Cl)Cl)cc1,inactive
12,c1ccc2c(c1)-c1cccc3cccc-2c13,inactive
13,CCCCCOC(=O)c1ccccc1C(=O)OCCCCC,inactive
14,CCCCCCCCn1sccc1=O,inactive
15,Nc1ccc(Cl)cc1N,inactive
16,c1ccc2c(c1)oc1ccccc12,inactive

# Biological target: Bile acid receptor (Homo sapiens) (UniProt Q96RI1)
# Sequence (Q96RI1 whole entry, looked up): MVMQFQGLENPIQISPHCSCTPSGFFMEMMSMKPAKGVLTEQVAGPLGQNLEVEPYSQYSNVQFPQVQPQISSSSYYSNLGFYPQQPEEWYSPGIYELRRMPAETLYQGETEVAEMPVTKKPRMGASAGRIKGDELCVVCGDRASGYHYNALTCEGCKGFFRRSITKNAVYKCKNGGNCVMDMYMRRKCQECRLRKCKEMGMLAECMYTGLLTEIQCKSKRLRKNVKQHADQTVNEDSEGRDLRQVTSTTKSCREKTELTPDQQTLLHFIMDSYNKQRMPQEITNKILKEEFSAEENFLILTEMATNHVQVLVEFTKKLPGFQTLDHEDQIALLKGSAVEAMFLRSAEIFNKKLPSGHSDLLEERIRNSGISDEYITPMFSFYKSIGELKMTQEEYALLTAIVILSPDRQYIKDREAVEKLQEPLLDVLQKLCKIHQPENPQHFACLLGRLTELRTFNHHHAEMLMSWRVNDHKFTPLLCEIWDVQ
# Experiment: ATG_FXR_TRANS: Attagene TRANS-FACTORIAL HepG2 Assay for Farnesoid X Receptor (FXR) (AID 2282979);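 further: hits raise reporter mRNA above DMSO so AC50 marks FXR activation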
# Conditions: HepG2 Attagene TRANS FXR-GAL4 reporter transcription
# Outline: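 Reporter transcripts from transfected HepG2 cells were measured 24 h after dosing, using RT-PCR with capillary electrophoresis of 6-FAM-labelled fragments. The read-out reflects activity of exogenous FXR-Gal4 chimera on GAL4-UAS units, with induction relative to DMSO.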
Structure (SMILES),AC50,outcome
CC(C)(O)c1cnn2c(-c3ccc(F)c(-c4c(F)cccc4C#N)c3)cnc2n1,14.5 µM (active),–
Cc1cccc(N)c1N,–,inactive
CCC[CH2][Sn]([Cl])([CH2]CCC)[CH2]CCC,–,inactive
CN(C)c1ccc(C(=O)c2ccc(N(C)C)cc2)cc1,–,inactive
CC(C)N(Cc1ccccc1)C(=O)C(C)(C)C,–,inactive
Nc1ccc(Cc2ccc(N)cc2)cc1,–,inactive
CN(C)C(=O)Nc1ccc(Cl)cc1,–,inactive
CCOC(=O)[C@]1(c2ccccc2)Oc2ccccc2[C@@H]1N,–,inactive
OCCCl,–,inactive
O=[N+]([O-])C(Br)(CO)CO,–,inactive
Clc1ccc(C(c2ccc(Cl)cc2)C(Cl)Cl)cc1,–,inactive
CCCCCCCCn1sccc1=O,–,inactive
Nc1ccc(Cl)cc1N,–,inactive

# Biological target: Oxysterols receptor LXR-alpha (Homo sapiens) (UniProt Q13133)
# Sequence (Q13133 whole entry, looked up): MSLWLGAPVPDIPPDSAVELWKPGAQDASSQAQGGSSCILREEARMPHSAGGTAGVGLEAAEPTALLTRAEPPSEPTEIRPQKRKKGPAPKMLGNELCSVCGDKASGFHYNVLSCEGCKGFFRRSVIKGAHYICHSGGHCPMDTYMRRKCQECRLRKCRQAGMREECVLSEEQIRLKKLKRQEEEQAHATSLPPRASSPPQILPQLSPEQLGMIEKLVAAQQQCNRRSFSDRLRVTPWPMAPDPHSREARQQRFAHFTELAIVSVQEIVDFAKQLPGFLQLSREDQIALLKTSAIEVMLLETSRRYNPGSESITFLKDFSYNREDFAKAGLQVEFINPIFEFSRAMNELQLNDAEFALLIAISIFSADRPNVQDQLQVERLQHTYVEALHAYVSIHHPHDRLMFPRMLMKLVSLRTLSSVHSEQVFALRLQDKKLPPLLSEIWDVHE
# Experiment: ATG_LXRa_TRANS: Attagene TRANS-FACTORIAL HepG2 Assay for human Liver X Receptor alpha (LXRa) (AID 2282980)
# Conditions: HepG2 Attagene TRANS reporter, LXRa transactivation
# Outline: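 Chemical-induced reporter mRNA measured by RT-PCR with fluorescent labelling and capillary electrophoresis after 24 h dosing of transiently transfected HepG2 cells expressing exogenous NR-Gal4 chimeras; increases scored against DMSO baseline.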
row,Structure (SMILES),outcome
1,Cc1cccc(N)c1N,inactive
2,O=C(Oc1ccc(Br)cc1)N1CCN2CCC1CC2,inactive
3,[Cl-].[Cl-].[Hg+2],inactive
4,CN(C)c1ccc(C(=O)c2ccc(N(C)C)cc2)cc1,inactive
5,CCC12COCN1COC2,inactive
6,CNC(=O)Oc1cccc2c1OC(C)(C)C2,inactive
7,OCCOCCO,inactive
8,Nc1ccc(Cc2ccc(N)cc2)cc1,inactive
9,OCCCl,inactive
10,O=[N+]([O-])C(Br)(CO)CO,inactive
11,O=Cc1ccco1,inactive
12,Nc1ccc(Cl)cc1N,inactive
